# In PubChem BioAssay (NCI):
# Compounds without any hit were thinned out: in the full panel of roughly 83,000, 20% have a hit.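 Values shown are percent growth following 48 h exposure of cells in 96-well plates to a single concentration of compound; below 10 was considered active.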 A number with no mark means an inactive call. Active and inactive are the calls of the source.
# Tested on: MALME-3M melanoma
# Assay: NCI-60 one-dose screen, 48 h (100 = growth as untreated, 0 = no growth, -100 = all killed)
# Conditions: 10 µM unless noted
row,Structure (SMILES),growth [%]
1,N#C/C(=C\c1ccc(Br)cc1)c1cc2ccccc2[nH]1,99.3
2,COc1ccc(C2=C/C(=C\c3ccc(Cl)cc3)C(=O)N2/N=C/c2ccc(Cl)cc2)cc1,96.4
3,CC(O)c1ncc(/C=C2\SC(=S)N(Cc3ccccc3)C2=O)s1 (configuration not stated),93.2

# Tested on: MDA-MB-231 breast
# Assay: as above
# Conditions: 10 µM unless noted
row,Structure (SMILES),growth
1,C=CCn1c(SCC(=O)Nc2ccc(C(=O)/C=C/c3ccc(OC)cc3)cc2)nnc1-c1ccccc1,76.2%
2,COc1cc2ncnc(Nc3ccc(F)c(Cl)c3)c2cc1OCC(=O)N1CCN(c2ccc(F)cc2)CC1,79.3%
3,Cc1ccc2nc(Cl)c(Cn3nnnc3SCc3ccccc3)cc2c1,88.2%
4,CN1CCN(CCOc2ccc(-c3cnc4c(-c5ccc(C(F)(F)F)cc5)cnn4c3)cc2)CC1,31.6%
5,C/C(C=O)=C\c1ccc2c(c1)OCO2,121%
6,Cc1ccc(O)c(NC(=O)c2ccc(CNc3ccnc(C(F)(F)F)c3)cc2)c1,48.9%
7,O=C1/C(=C/c2ccc(C(F)(F)F)cc2)COc2ccc(O)c(O)c21,-10% (active)
8,O=C(N/N=C/c1ccc(O)cc1O)c1ccc(Nc2ccnc(C(F)(F)F)c2)cc1,46.1%
9,O=c1[nH]c(-c2ccc(Cl)cc2)cn1-c1ccc(-n2cc(-c3ccc(Cl)cc3)[nH]c2=O)cc1,94.7%
10,CC1O[C@@H]2C[C@@](O)([C@H]1O)n1c3ccccc3c3c4c(c5c6ccccc6n2c5c31)C(=O)NC4=O (some centres not stated),57.8%
11,COC1=CC(c2ccc[nH]2)=N/C1=C\c1[nH]c(C)c(CC(=O)OCc2ccccc2)c1C,-13.6% (active)
12,NC(=O)c1ccc(NC(=O)c2oc3ccccc3c2-c2cnn(-c3ccccc3)c2)cc1,-68% [50 µM] (active)
13,CCOC(=O)N1CCN(S(=O)(=O)c2oc(-c3ccc(Cl)cc3)nc2C#N)CC1,93.4%
14,Cc1nn(-c2ccccc2)c(N2CCCCC2)c1/C=N/NC(=O)Cn1c(=O)sc2ccccc21,79%
15,CN(C)c1ccc(C(=NO)c2ccc(N(C)C)cc2)cc1,63.5%
16,Clc1ccc(-c2nc(-c3c[nH]c4ncccc34)cs2)cc1,31.1% [100 µM]
17,COc1ccc(C(c2cc(OC)c(OC)c(OC)c2)N2CCCC2)cc1 (configuration not stated),80.8%

row,Structure (SMILES),growth
1,COc1cccc(C(=O)OCC(O)C(=O)NC23CC4CC(CC(C4)C2)C3)c1 (configuration not stated),93%
2,C=CC(=O)N1CCN(c2ccc3cccc(NC(=O)c4cnc(C)cn4)c3n2)CC1,36.7%
3,CCOC(=O)c1c(C)c2c(n1C)CSc1cc(S(=O)(=O)c3ccccc3)c(=O)[nH]c1-2,31.1% [100 µM]
4,CCCCCCCCNc1cc2c3c(c1)CCCN3CCC2,6.88% (active)
5,COc1ccc(OC)c(-c2cn3nc(-c4c[nH]c5ccc(Br)cc45)sc3n2)c1,9.49% (active)
6,CS(=O)(=O)Nc1cc(-c2ccc3ncnc(Nc4ccc5c(cnn5Cc5cccnc5)c4)c3c2)cnc1Cl,47.6%
7,C=CCN=C(N)SCCCCCCSC(N)=NCC=C,94.8%
8,COc1cc(C2C3=C(COC3=O)N(CCO)c3cc4c(cc32)OCCO4)cc(OC)c1OC (configuration not stated),9.38% (active)
9,COc1ccc2[nH]cc(-c3nc(-c4cn(C)c5ccncc45)cs3)c2c1,-61.7% (active)
10,COc1cccc(NC(=O)c2cccc(C3CCc4c(cc(OC)c(OC)c4OC)O3)c2)c1 (configuration not stated),32.2%
11,Cn1c(O)c(C(/C=C/c2ccccc2)=Nc2ccccc2N)c(=O)n(C)c1=O,91.4%
12,CC1=C(C(=O)n2c3ccccc3c3ccccc32)C(c2cccc([N+](=O)[O-])c2)C(C(=O)n2c3ccccc3c3ccccc32)=C(C)N1,85%
13,O=C(O)c1cn(C2CC2)c2cc(N3CCN(C(=O)N/N=C/c4ccccc4)CC3)c(F)cc2c1=O,120%
14,CC1(C)CCC(S(=O)(=O)c2ccc3c(c2)/C(=N\O)c2cc(S(=O)(=O)N4CCN(c5ccc(F)cc5O)CC4)ccc2-3)CC1,-63.7% (active)
15,Cc1ccc(C)n1/C=C/n1c(C)ccc1C,99.2%
16,CCOC(=O)C(=Cc1cccc(C#N)c1)C(=O)OCC,55.4%
17,COc1cc(-c2nc(NC(C)=O)sc2-c2ccnc(NCCNS(=O)(=O)c3ccccc3)n2)ccc1Cl,35.1%
